Assay outcomes as filed in PubChem BioAssay.
Jurkat NFkB inh = inhibitors of induced NF-kB luciferase reporter, primary screen, TCR NF-kB activation inhibitor project, cell-based, luminescence, uHTS; Jurkat, PMA/ionomycin-induced NF-kB luciferase reporter; inhibition, % at 4 µM; 330,000 tested, 0.53% active; in the data active = inhibition above about 50%
697 NFkB inh = inhibitors of PMA/ionomycin-induced NF-kB reporter, 697 cells, primary screen, B-cell NF-kB inhibitor project, cell-based, luminescence, uHTS; 697 B-cell NF-kB luciferase reporter, 16 h; inhibition, % at 4 µM; 330,000 tested, 0.33% active; in the data active = inhibition above about 35%
NTR1 ag = agonists of human NTR1, primary screen, imaging, U2OS cells, beta-arrestin-GFP, high content. Neurotensin receptor type 1 (Homo sapiens), P30989. NTR1-U2OS beta-arrestin-GFP spot imaging, agonist mode. activation, % at 20 µM. 330,000 tested, 0.17% active. AID 493036, 2011;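 active = activation at or above 40% of the spot to cytoplasm intensity ratio, with at least 20 cells analyzed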;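 note: 0% = DMSO without peptide and 100% = 100 nM NTR1 peptide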
Target sequence (P30989 whole entry, looked up): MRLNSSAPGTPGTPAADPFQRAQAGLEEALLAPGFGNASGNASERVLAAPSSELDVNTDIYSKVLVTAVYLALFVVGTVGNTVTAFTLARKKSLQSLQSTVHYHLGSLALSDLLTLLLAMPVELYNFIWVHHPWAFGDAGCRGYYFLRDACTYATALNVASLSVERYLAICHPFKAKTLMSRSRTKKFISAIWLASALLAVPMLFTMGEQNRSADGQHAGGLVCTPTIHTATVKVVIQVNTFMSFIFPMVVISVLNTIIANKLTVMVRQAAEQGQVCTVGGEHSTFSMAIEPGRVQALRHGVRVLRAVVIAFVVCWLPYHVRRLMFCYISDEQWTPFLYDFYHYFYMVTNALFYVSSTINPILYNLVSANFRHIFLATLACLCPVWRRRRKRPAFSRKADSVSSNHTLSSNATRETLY
A1 inh = caspase 3/7 activation in MEF A1-2A-BIM cells, primary screen, A1 inhibitor project, cell-based, luminescence, HTS | 330,000 tested, 0.066% active | Caspase-Glo 3/7 luminescence, 3 h; percent of clofoctol response, vehicle zero | AID 2462, 2010 | caspase activation, % (no concentration beside the values);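 active = over half of replicate activation scores above 10%, or exactly half above 10 with the replicate mean above 10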
Mdm2 MdmX PPI = inhibitors of human Mdm2-MdmX association, primary screen, cell-based, luminescence, split luciferase, SaOS-2, uHTS; AID 485346, 2010; Protein Mdm4 (Homo sapiens) + E3 ubiquitin-protein ligase Mdm2 (Homo sapiens), …; SaOS-2 split-luciferase Mdm2/MdmX complementation; 330,000 tested, 3% active; inhibition, % at 8 µM;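 active = inhibition of at least 50% at 8 µM in the primary screen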
Beta apoptosis = inhibitors of cytokine-induced beta cell apoptosis, primary screen, luminescence | INS-1E cytokine-induced death, ATP luminescence, 48 h; percent of positive-control rescue, neutral wells zero | protection from apoptosis, % (test concentration not listed) | 300,000 tested, 0.8% active | AID 435005, 2010;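 active = Every replicate reaches about 75%, or at least half do and their mean reaches it too, limit read from the data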;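 note: 0% = cytokine-treated negative control wells and 100% = positive control rescue; higher means more ATP so stronger rescue from cytokine killing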
Mdm2 MdmX conf = Mdm2-MdmX complex disruptors, retested hits, confirmation, luminescence, single concentration. shares compounds with Mdm2 MdmX PPI. Mdm2-MdmX binding, luminescent assay. AID 489028, 2010. 10,000 tested, 55% active. inhibition, % at 8 µM; in the data active = inhibition above about 40%
Full FLuc ctr = full-length luciferase signal inhibition, confirmation, counter-screen for Mdm2/MdmX interaction inhibitor project, cell-based, single concentration, SaOS-2 | inhibition, % at 8 µM | 6,200 tested, 77% active | shares compounds with Mdm2 MdmX PPI | AID 504607, 2011 | SaOS-2 full-length luciferase counterscreen, luminescence;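 active = mean inhibition at 8 µM reaching about 37%, which flags the compound as non-specific, limit read from the data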;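 note: p53-null SaOS-2 cells with luciferase driven by a doxycycline-inducible promoter; compound on cells about two nights before reading with doxycycline added after day one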
Starred values were filed as active, the others as inactive; u = inconclusive; x = no result shown. Sampled rows, rich in hits. Any-hit rate of the full collection: about 3.8%.

SMILES	Jurkat NFkB inh	697 NFkB inh	NTR1 ag	A1 inh	Mdm2 MdmX PPI	Beta apoptosis	Mdm2 MdmX conf	Full FLuc ctr
O=C(Nc1cccc(Cl)c1Cl)c1snnc1-c1ccccc1	13	12	0	-1	-9	4	x	x
COc1ccc(S(=O)(=O)N2CCCC2CNC(=O)C(=O)Nc2ccc(C)cc2)cc1 (centres undefined)	8	8	1	-1	28	-2	x	x
COc1cc(-c2nc3cnccn3c2Nc2ccccc2)ccc1O	-13	6	2	-5	57*	-8	38	94*
COc1ccc(CCNC(=O)Cn2c(=O)n(-c3ccc(F)cc3F)c(=O)c3sccc32)cc1OC	-3	23	1	0	21	1	x	x
C[C@H](CO)N1C[C@H](C)[C@@H](CN(C)Cc2ccc(C(=O)O)cc2)Oc2ccc(NC(=O)Cn3cnnn3)cc2C1=O	5	16	0	x	20	x	x	x
COc1cc(-c2cc(-c3ccc(F)cc3)nc(N)c2C#N)ccc1O	14	0	0	1	71*	-1	52*	56*
Oc1ccc(C[C@H]2CNCCN2CCCCC2CCCCC2)cc1	1	-10	9	u	72*	9	11	x
COC(=O)c1ccccc1S(=O)(=O)NNC(=O)Nc1ccccc1	1	15	-1	0	69*	-3	50*	75*
CN(C)CCCN(C(=O)c1ccc(S(=O)(=O)N2CCc3ccccc3C2)cc1)c1nc2ccc(F)cc2s1	16	-57	29	30*	97*	62	26	x
Cc1ccc(-c2[nH]c3cc(C(=O)NCCCn4ccnc4)ccc3c(=O)c2O)cc1	9	10	-1	0	15	0	x	x
O=C1NCCc2c1[nH]c1ccc([N+](=O)[O-])cc21	-3	2	0	1	48	-11	x	x
NS(=O)(=O)c1ccc(N=Nc2c(-c3ccccc3)[nH]n(-c3nc(-c4ccccc4)cs3)c2=O)cc1	2	2	10	-1	81*	68	28	x
COc1ccc(N(CC(=O)NC2CCS(=O)(=O)C2)S(=O)(=O)c2cc(C)ccc2C)cc1 (centres undefined)	11	5	-1	1	7	-1	x	x
Cn1c(COc2ccc([N+](=O)[O-])cc2)nnc1SCC(=O)NCC1CCCO1 (centres undefined)	12	9	-1	0	-15	-2	x	x
CC(NC(=O)CN1C(=O)NC(Cc2ccccc2)(Cc2ccccc2)C1=O)C12CC3CC(CC(C3)C1)C2 (centres undefined)	-6	11	4	-1	77*	17	45*	65*
COc1ccc(Cc2nnc(N/N=C/c3ccc(O)cc3)[nH]c2=O)cc1OC	15	-53	2	1	66*	99*	70*	25
O=C(CSc1n[nH]c(=O)n1-c1ccccc1)N1CCOCC1	1	4	1	1	20	7	x	x
Cc1cc(Br)cc2c(C(=O)NCC3CCCO3)cc(-c3cccs3)nc12 (centres undefined)	-11	-57	11	0	56*	13	15	x
COc1ccc(NC2=C(C)C(=O)CC2)cc1	-11	25	0	0	59*	-9	39	90*
N#Cc1c(-c2ccncc2)cc(-c2ccc(F)cc2)nc1N	-14	-12	0	0	16	7	x	x
